Measurements from PubChem BioAssay (NCATS).
Records with an inconclusive call do not appear. Entries that show only a call come without a potency. A structure can be active in one record and inactive in another. Active and inactive are the calls of the source. Unless noted, calls follow the shape of the dose curve; as a rule, active = well fitted curve in the direction sought with a large enough effect; inconclusive = small, poorly fitted or top-dose-only effect, or another doubt; inactive = no such curve, though single readings can be large; an effect the other way counts as inactive or inconclusive.

Tests used:
[1] = target: M-phase phosphoprotein 8 (Homo sapiens) (UniProt Q99549); assay: qHTS Validation Assay for Inhibitors for MPP8 Chromodomain Interactions with Methylated Histone Tails (AID 488949); also: nearly all actives have a fitted effect of over 55% in size; also: potency is read from the fitted curve at half-maximal effect
Procedure, shortened: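 MPP8 (50 nM) was preincubated with biotinylated H3(1-18)K9me3 peptide (50 nM) in PBS pH 7.4, 0.01% Tween-20 for 30 min at room temperature, then with compounds for 30 min; binding was detected by AlphaScreen.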

[2] = target: Chromobox protein homolog 1 (Homo sapiens) (UniProt P83916); assay: qHTS Validation Assay for Inhibitors of HP1-beta Chromodomain Interactions with Methylated Histone Tails (AID 488953); also: nearly all actives have a fitted effect of over 50% in size; also: potency is read from the fitted curve at half-maximal effect
Procedure, shortened: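 Compounds pinned into a preassembled complex of HP1-beta and trimethyl-K9 histone H3(1-18) biotin peptide (50 nM each; PBS pH 7.4, 0.01% Tween-20). After 30 min, bead-based AlphaScreen detection followed.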

[3] = target: Methanococcus maripaludis chaperonin (MmCpn) (UniProt Q6LX38); assay: High-Throughput Screening for Modulators of Cytosolic Chaperonin Activity: MmCpn Primary Screen (AID 488978);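 also: 50 nM MmCpn enzyme hydrolysing 30 µM ATP at 37 °C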
Procedure, shortened: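 MmCpn (50 nM final) was preincubated with compound 5 min at RT, then 30 uM ATP (final) was added and the reaction ran 10 min at 37C. ADP produced was detected by Transcreener HTRF (ex 320 nm; em 590/665 nm).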

[4] = target: D(1A) dopamine receptor (Homo sapiens) (UniProt P21728); assay: HTS Assay for Allosteric Agonists of the Human D1 Dopamine Receptor: Primary Screen for Agonists (AID 488981)
Procedure, shortened: (§1)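 Tetracycline-induced HEK293 Trex D1 cells with forced coupling to calcium, loaded with no-wash calcium dye; kinetic fluorescence read 180 s after compound addition for agonism, then a further 180 s after an EC20 dopamine challenge for potentiation.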

[5] = target: D(1A) dopamine receptor (Homo sapiens) (UniProt P21728); assay: HTS Assay for Allosteric Agonists of the Human D1 Dopamine Receptor: Primary Screen for Potentiators (AID 488982)
Procedure, shortened: as §1

[6] = target: D(1A) dopamine receptor (Homo sapiens) (UniProt P21728); assay: HTS Assay for Allosteric Agonists of the Human D1 Dopamine Receptor: Primary Screen for Antagonists (AID 488983);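 also: calcium flux response to an EC80 dopamine challenge measured with no-wash dye; nearly all actives have a fitted effect of over 65% in size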; also: potency is read from the fitted curve at half-maximal effect
Procedure, shortened: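 In this primary screen, compounds are applied to calcium-dye-loaded HEK293 T-REx cells with force-coupled D1 expression induced overnight at 30 C. An EC80 of dopamine follows the 180 s compound phase, and calcium is monitored for a further 180 s.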

[7] = Validation screen for small molecules that induce genotoxicity in human embryonic kidney (HEK293T) cells expressing luciferase-tagged ELG1 (AID 493106)
Procedure, shortened: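 In this validation screen, increased ELG1-luciferase signal flags compounds causing genetic stress. HEK293T reporter cells are treated 16 hr (37 °C, 5% CO2), developed with ONE-Glo for 30 min at room temperature, and imaged on a CCD-based reader.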

[8] = target: ATPase family AAA domain-containing protein 5 (Homo sapiens) (UniProt Q96QE3); assay: Validation screen for small molecules that inhibit ELG1-dependent DNA repair in human embryonic kidney (HEK293T) cells expressing luciferase-tagged ELG1 (AID 493107); also: nearly all actives have a fitted effect of over 70% in size; also: potency is read from the fitted curve at half-maximal effect
Procedure, shortened: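 Compounds reducing 5-fluorouridine-driven ELG1-luciferase signal in HEK293T cells were scored; exposure lasted 16 hr at 37 °C with luminescence detected via ONE-Glo.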

[9] = target: Thyrotropin-releasing hormone receptor (Homo sapiens) (UniProt P34981); assay: qHTS for Small Molecule Agonists and Allosteric Enhancers of Human TRH Receptor: Validation Screen for Agonists (AID 493127;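 active = calcium activation more than 3 SD above the typical response in the agonist read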;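 also: intracellular calcium rise by fluo-8 fluorescence before TRH EC20 addition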); conditions: TRH receptor agonist cell assay; at 2 µM; stronger effect = higher value
Procedure, shortened: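 Kinetic fluorescence assay of agonist-induced calcium release: overnight-plated TRHR cells, room-temperature fluo-8 loading, baseline then compound addition with per-second reads.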

[10] = Nrf2 qHTS screen for inhibitors: Validation (AID 493153; active = well fitted inhibition curve with a large enough effect in the main read-out, with a control signal flat, not every such curve was filed as active); conditions: viability change: measured here: cytotoxicity max response
Procedure, shortened: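 In this counterscreened reporter format, each well gives two signals: CellTiter-Fluor fluorescence for cytotoxicity and ARE-luciferase luminescence for Nrf2 function. A549 ARE_Fluc cells in 5% FBS OPTI-MEM were exposed to compound titrations for 18-24 h.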

[11] = qHTS for Inhibitors of Cell Surface uPA Generation: Validation Assay (AID 493164);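 also: RAW 264.7 macrophage cells exposed to compound for 18 h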
Procedure, shortened: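 Compounds are titrated over seven points (2.45 nM–38.3 uM final) onto pre-plated RAW 264.7 cells and incubated for 18 h. Retained intracellular ATP, measured with ATP-Lite, indicates blocked lethal factor entry.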

[12] = target: Galactokinase (Homo sapiens) (UniProt P51570); assay: qHTS Validation Assay for Inhibitors of Human Galactokinase (GALK) (AID 493189)
Procedure, shortened: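 GALK (5 nM) with 35 uM ATP and 100 uM galactose in HEPES pH8.0, MgCl2, NaCl, DTT, BSA; 1 h at room temperature. Residual ATP read by Kinase-Glo Plus luminescence after 10 min.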

[13] = Validation screen for small molecules that induce DNA re-replication in SW480 colon adenocarcinoma cells (AID 504364)
Procedure, shortened: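 Hoechst-stained SW480 nuclei, imaged at 405 nm excitation after 48 hr compound exposure, were counted for elevated DNA content as the re-replication signal.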

[14] = target: Peptidyl-prolyl cis-trans isomerase NIMA-interacting 1 (Homo sapiens) (UniProt Q13526); assay: qHTS Validation Assay to Find Inhibitors of Pin1 (AID 504536; active = well fitted inhibition curve with a large enough effect in the polarisation, with a control signal flat, not every such curve was filed as active; the % refers to the polarisation)
Procedure, shortened: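 Fluorescence polarization competition: compounds (titration) displace HiFluor-488-labeled Pin1-1b peptide from Pin1 (0.3 uM final) in pH 7.5 HEPES buffer with DTT, 10 min at room temperature; %Activity normalized to no-enzyme wells, curves fitted.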

[15] = target: Phosphoglycerate kinase, glycosomal (Trypanosoma brucei brucei) (UniProt P07378); assay: qHTS Validation Assay to Find Inhibitors of Phosphoglycerate Kinase (AID 504547)
Procedure, shortened: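 Compounds are pinned into the substrate/PGK mixture, and GAPDH (100nM final) is added to start the reaction by producing 1,3-BPG. After 60 minutes at room temperature, Kinase-Glo Plus is added and luminescence is measured 10 minutes later.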

[16] = Inducers of the Endoplasmic Reticulum Stress Response (ERSR) in human glioma: Validation (AID 504836); also: potency is read from the fitted curve at half-maximal effect
Procedure, shortened: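 Stably transfected U87-MG glioma cells carrying a GRP78-based luciferase sensor; 16 h compound incubation. Luminescence end-point read 10 min after Bright-Glo addition at room temperature.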

[17] = target: Transient receptor potential cation channel subfamily V member 1 (Homo sapiens) (UniProt Q8NER1); assay: HTS Assay for Compounds that Act as Enhancers of the Vanilloid Receptor 1 (AID 488979)
Procedure, shortened: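 TRPV1 cells loaded with Fluo-8 calcium dye; compound added and Ca2+ signal (ex 480/em 520 nm) followed 3 min, then capsaicin at EC20 added and read 2 more min to detect enhancement.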

[18] = target: Thyrotropin receptor (Homo sapiens) (UniProt P16473); assay: qHTS Assay for Antagonists of the Thyroid Stimulating Hormone Receptor (AID 488980); also: series mostly up to about 58 µM
Procedure, shortened: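 HEK293 cells transfected with human TSHR, suspended in HEPES-buffered HBSS with 70 uM RO 20-1724, were treated with compounds plus TSH at EC80 (4 nM final). cAMP was measured by competitive HTRF (cryptate anti-cAMP antibody, cAMP-d2 acceptor).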

[19] = target: phosphoglycerate mutase (Leishmania major) (UniProt Q4Q090); assay: qHTS Validation Assay to Find Inhibitors of Phosphoglycerate Mutase (AID 504548);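 also: end-point luminescence from Kinase-GloPlus after the PGAM reaction; series mostly up to about 58 µM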
Procedure, shortened: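 Inhibition of L. major PGAM was assessed by Kinase-GloPlus luminescence following a 45-minute room-temperature reaction with enzyme at 1.25nM final.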

M-phase phosphoprotein 8 (Homo sapiens), sequence (Q99549 whole entry, looked up): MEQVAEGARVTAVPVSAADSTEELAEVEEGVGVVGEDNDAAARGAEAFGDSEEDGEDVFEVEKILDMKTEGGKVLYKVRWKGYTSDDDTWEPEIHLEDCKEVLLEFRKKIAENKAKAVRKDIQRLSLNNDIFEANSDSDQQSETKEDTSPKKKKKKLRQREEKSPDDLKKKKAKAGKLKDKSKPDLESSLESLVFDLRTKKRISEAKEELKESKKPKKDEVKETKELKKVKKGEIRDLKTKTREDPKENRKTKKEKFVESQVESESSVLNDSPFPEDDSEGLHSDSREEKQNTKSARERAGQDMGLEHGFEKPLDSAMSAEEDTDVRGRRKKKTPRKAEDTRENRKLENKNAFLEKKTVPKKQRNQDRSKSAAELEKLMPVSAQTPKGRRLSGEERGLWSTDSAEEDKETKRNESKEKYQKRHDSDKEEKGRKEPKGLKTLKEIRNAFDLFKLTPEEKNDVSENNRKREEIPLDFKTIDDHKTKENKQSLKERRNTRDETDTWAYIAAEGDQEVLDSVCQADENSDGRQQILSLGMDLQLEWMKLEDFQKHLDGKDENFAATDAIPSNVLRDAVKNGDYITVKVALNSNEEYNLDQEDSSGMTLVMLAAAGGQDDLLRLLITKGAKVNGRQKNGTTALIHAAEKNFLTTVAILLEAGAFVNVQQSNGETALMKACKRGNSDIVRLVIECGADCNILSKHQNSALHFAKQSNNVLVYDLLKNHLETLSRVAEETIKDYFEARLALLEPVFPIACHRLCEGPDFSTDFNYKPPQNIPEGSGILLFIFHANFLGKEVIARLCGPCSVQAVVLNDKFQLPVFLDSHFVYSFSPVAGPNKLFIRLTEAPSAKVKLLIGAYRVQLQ
Thyrotropin-releasing hormone receptor (Homo sapiens), sequence (P34981 whole entry, looked up): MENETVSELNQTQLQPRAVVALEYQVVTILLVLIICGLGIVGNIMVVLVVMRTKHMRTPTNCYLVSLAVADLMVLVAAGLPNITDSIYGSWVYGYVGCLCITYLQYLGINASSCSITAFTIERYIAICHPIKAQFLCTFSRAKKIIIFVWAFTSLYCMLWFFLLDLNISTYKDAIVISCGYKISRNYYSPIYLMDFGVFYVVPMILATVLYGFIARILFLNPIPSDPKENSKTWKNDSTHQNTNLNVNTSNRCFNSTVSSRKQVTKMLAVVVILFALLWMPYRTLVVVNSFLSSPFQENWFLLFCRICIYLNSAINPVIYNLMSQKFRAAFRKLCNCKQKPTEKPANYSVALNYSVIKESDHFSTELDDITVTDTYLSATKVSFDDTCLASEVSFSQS
Thyrotropin receptor (Homo sapiens), sequence (P16473 whole entry, looked up): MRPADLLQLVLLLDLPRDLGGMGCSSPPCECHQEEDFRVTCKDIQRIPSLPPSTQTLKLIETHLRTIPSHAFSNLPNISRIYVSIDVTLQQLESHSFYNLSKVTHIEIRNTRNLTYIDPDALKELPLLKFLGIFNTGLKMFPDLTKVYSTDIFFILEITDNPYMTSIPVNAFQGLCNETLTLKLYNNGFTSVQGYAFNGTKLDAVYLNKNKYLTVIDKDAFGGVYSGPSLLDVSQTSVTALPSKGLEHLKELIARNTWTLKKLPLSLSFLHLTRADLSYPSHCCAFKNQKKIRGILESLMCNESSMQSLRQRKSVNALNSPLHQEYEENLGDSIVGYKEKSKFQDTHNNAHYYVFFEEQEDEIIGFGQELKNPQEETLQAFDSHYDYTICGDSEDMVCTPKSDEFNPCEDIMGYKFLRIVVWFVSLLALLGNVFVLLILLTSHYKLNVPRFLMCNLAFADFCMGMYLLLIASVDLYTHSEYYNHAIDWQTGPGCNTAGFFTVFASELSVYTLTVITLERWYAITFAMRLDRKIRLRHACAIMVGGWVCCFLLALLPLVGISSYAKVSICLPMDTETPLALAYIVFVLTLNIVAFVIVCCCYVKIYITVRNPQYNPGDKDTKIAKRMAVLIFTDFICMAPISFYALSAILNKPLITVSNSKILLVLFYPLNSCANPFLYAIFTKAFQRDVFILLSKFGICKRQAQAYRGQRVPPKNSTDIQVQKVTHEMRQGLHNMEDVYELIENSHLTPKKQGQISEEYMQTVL
Methanococcus maripaludis chaperonin (MmCpn), sequence (Q6LX38 1-543): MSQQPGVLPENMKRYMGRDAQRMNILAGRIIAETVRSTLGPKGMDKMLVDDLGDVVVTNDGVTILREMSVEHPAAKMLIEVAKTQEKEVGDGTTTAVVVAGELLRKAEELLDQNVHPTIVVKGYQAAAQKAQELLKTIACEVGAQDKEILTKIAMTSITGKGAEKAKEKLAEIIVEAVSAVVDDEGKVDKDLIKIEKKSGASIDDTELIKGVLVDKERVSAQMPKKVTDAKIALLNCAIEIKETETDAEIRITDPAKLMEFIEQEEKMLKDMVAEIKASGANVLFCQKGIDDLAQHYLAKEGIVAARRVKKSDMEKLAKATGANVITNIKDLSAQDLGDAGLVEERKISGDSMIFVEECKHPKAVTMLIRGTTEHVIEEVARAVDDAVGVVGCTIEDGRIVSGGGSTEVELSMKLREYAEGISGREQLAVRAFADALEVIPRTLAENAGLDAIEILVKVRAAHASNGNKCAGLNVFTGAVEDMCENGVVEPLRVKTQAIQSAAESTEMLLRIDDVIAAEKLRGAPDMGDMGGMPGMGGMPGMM
Galactokinase (Homo sapiens), sequence (P51570 whole entry, looked up): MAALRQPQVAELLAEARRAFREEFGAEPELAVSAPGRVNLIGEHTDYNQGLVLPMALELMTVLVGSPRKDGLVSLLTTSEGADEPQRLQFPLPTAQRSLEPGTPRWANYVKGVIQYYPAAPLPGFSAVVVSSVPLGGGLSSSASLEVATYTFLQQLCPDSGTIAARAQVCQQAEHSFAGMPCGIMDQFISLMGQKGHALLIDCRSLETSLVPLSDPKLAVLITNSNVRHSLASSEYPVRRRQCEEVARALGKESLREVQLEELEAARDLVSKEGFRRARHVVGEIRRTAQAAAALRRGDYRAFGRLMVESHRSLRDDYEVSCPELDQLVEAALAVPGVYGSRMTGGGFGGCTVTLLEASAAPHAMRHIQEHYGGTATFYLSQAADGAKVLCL
Peptidyl-prolyl cis-trans isomerase NIMA-interacting 1 (Homo sapiens), sequence (Q13526 whole entry, looked up): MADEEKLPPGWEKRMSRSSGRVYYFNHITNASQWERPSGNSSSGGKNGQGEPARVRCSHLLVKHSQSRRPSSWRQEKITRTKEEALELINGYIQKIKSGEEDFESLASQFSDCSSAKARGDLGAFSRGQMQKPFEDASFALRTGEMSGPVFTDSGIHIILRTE
D(1A) dopamine receptor (Homo sapiens), sequence (P21728 whole entry, looked up): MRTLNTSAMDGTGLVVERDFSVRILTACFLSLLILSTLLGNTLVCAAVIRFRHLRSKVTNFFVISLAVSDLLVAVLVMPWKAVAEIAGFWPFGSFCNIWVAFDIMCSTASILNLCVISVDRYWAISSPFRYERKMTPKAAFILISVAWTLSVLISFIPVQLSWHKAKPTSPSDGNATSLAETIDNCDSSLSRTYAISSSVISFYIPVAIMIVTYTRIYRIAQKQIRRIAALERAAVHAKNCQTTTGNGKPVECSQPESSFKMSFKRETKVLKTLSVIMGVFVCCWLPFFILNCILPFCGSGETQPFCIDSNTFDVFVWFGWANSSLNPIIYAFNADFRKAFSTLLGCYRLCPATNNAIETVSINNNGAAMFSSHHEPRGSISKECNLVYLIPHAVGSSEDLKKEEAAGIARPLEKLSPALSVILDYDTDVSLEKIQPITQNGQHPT
Chromobox protein homolog 1 (Homo sapiens), sequence (P83916 whole entry, looked up): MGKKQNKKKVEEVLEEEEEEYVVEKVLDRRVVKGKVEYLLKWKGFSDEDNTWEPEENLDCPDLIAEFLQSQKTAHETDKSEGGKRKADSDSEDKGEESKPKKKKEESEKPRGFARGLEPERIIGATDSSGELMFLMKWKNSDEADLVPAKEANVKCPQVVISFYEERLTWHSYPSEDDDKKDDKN
phosphoglycerate mutase (Leishmania major), sequence (Q4Q090 1-553): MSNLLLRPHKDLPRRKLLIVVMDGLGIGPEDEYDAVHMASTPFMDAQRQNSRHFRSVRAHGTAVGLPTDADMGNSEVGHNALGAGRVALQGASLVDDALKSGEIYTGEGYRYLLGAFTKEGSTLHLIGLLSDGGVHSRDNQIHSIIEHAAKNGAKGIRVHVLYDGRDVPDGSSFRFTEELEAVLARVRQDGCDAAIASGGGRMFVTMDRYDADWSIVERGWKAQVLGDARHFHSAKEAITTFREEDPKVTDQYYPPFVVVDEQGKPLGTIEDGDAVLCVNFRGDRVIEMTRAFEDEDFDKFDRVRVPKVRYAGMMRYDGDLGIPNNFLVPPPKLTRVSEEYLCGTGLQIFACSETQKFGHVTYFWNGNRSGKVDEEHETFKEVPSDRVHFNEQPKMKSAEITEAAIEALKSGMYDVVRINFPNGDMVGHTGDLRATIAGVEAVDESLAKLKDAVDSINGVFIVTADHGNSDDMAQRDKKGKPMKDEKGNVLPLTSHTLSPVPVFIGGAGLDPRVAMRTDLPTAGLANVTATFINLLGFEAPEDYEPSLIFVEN
Phosphoglycerate kinase, glycosomal (Trypanosoma brucei brucei), sequence (P07378 whole entry, looked up): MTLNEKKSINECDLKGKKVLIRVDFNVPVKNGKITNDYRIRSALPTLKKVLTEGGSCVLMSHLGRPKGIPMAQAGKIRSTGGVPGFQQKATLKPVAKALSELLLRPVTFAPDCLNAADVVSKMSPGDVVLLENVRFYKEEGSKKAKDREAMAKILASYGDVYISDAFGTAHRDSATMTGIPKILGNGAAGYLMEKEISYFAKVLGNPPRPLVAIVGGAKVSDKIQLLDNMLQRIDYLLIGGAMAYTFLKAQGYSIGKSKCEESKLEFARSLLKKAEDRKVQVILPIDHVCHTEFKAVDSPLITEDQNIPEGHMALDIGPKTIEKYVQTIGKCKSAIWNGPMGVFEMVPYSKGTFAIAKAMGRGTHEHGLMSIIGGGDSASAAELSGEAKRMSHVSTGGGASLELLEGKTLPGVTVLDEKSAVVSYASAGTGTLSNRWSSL

| SMILES | Potency [1] | Potency [2] | outcome [3] | Potency [4] | outcome [5] | Potency [6] | outcome [7] | Potency [8] | activation [9] | outcome [10] | viability change [10] | outcome [11] | outcome [12] | outcome [13] | outcome [14] | outcome [15] | Potency [16] | outcome [17] | outcome [18] | outcome [19] |
| --- | --- | --- | --- | --- | --- | --- | --- | --- | --- | --- | --- | --- | --- | --- | --- | --- | --- | --- | --- | --- |
| NCCc1c[nH]c2ccc(O)cc12 | inactive | inactive | inactive | inactive | inactive | inactive | inactive | inactive | 1.44% (inactive) | inactive | 0.321% | inactive | inactive | inactive | inactive | inactive | inactive | – | – | – |
| C[C@@H](N)Cc1cnc[nH]1 | inactive | inactive | inactive | – | inactive | inactive | inactive | inactive | 1.12% (inactive) | – | – | inactive | inactive | inactive | inactive | inactive | inactive | inactive | – | – |
| C/C=C(/C)C(=O)O[C@H]1C(C)=C2[C@H]([C@@H]1OC(=O)CCCCCCC)[C@@](C)(OC(C)=O)C[C@H](OC(=O)CCC)[C@@]1(O)[C@H]2OC(=O)[C@@]1(C)O | inactive | inactive | inactive | – | – | – | inactive | – | – | – | – | inactive | – | – | – | inactive | 0.0165 µM (active) | – | – | – |
| C[N+]1(C)C2CC(OC(=O)[C@H](CO)c3ccccc3)CC1C1OC12 (stereo partly drawn) | inactive | 7.5 nM (active) and inactive | – | – | – | – | – | – | – | – | – | – | – | – | – | – | inactive | – | – | – |
| Oc1ccc2c3c1O[C@H]1c4[nH]c5c(c4C[C@@]4(O)[C@@H](C2)N(CC2CC2)CC[C@]314)C[C@@]1(O)[C@H]2Cc3ccc(O)c4c3[C@@]1(CCN2CC1CC1)[C@H]5O4 | inactive | – | inactive | – | inactive | inactive | inactive | inactive | 0.625% (inactive) | inactive | 0% | inactive | inactive | inactive | inactive | inactive | inactive | – | – | – |
| CN[C@@H]1C[C@@H](c2ccc(Cl)c(Cl)c2)c2ccccc21 | inactive | inactive | inactive | – | inactive | – | inactive | 23.1 µM (active) | 29.8% (inactive) | inactive | 3.66% | inactive | inactive | inactive | inactive | inactive | inactive | – | – | – |
| CN1C2CCC1CC(OC(=O)c1cc(Cl)cc(Cl)c1)C2 (stereo not drawn) | inactive | inactive | inactive | – | inactive | inactive | inactive | inactive | 3.5% (inactive) | inactive | 1.01% | inactive | inactive | inactive | inactive | inactive | inactive | – | – | – |
| NC1CC1c1ccccc1 (stereo not drawn) | inactive | inactive | – | – | – | – | inactive | inactive | 1.44% (inactive) | inactive | -9.56% | inactive | inactive | inactive | inactive | inactive | inactive | – | inactive | inactive |
| Cc1c(C(=O)c2cccc3ccccc23)c2cccc3c2n1[C@H](CN1CCOCC1)CO3 | inactive | 6 nM (active) | – | – | – | inactive | inactive | – | -3.25% (inactive) | – | – | – | inactive | inactive | – | inactive | – | – | inactive | – |
| NC1CCc2cc(O)c(O)cc2C1 (stereo not drawn) | 79.4 µM (active) | – | inactive | – | inactive | 0.0891 µM (active) | inactive | inactive | 0.75% (inactive) | inactive | 10.6% | inactive | inactive | inactive | inactive | inactive | inactive | – | inactive | – |
| CC(C)Oc1cccnc1N(C)C1CCN(Cc2ccccc2)CC1 | inactive | – | inactive | inactive | inactive | – | inactive | inactive | 0% (inactive) | inactive | 1.23% | inactive | inactive | inactive | inactive | inactive | inactive | – | – | – |
| COc1ccc2c(c[n+](C)c3c4cc5c(cc4ccc23)OCO5)c1OC | inactive | – | inactive | – | inactive | inactive | inactive | inactive | 0.625% (inactive) | – | – | inactive | inactive | – | inactive | inactive | inactive | – | – | – |
| CC[C@@H](C(N)=O)N1CCCC1=O | inactive | inactive | inactive | – | inactive | inactive | inactive | inactive | – | inactive | 0% | inactive | – | – | inactive | inactive | inactive | – | – | inactive |
| CC(=O)NCCc1c[nH]c2ccccc12 | inactive | – | inactive | – | inactive | inactive | inactive | inactive | 0.375% (inactive) | inactive | 1% | inactive | inactive | inactive | inactive | inactive | inactive | – | – | inactive |
| S=C(NC1CCCCC1)N1CCC(c2cnc[nH]2)CC1 | inactive | – | inactive | inactive | inactive | inactive | inactive | inactive | 0.5% (inactive) | inactive | -5.13% | inactive | inactive | inactive | inactive | inactive | inactive | – | inactive | – |
| Clc1ccc(C(c2ccc(Cl)cc2)n2cc[n+](CC(OCc3ccc(Cl)cc3Cl)c3ccc(Cl)cc3Cl)c2)cc1 (stereo not drawn) | 35.5 µM (active) and inactive | 50100 nM (active) | – | – | – | – | inactive | – | -4.62% (inactive) | – | – | – | inactive | – | – | – | inactive | – | – | – |
